This is a sample that favours compounds with a hit; in the whole collection about 1.8% have one here.
CCHF vOTU inh = CCHFV vOTU protease inhibition | inhibition, % at 11.5 µM | 370,000 tested, 0.55% active | Pep-AMC fluorescence; in the data active = inhibition above about 30%
MazF activator = MazEF (E. coli) toxin RNase activation | FAM/BHQ RNA-DNA oligo cleavage fluorescence, 5 h | P0AE70 | 350,000 tested, 0.32% active | activation, % at 20 µM; in the data active = activation above about 50%
Target sequence (P0AE70 whole entry, looked up): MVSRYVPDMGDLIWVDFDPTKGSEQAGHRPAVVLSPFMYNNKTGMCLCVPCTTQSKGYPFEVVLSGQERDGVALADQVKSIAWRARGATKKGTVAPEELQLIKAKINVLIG
Vc quorum ag = inducers of Vibrio cholerae quorum light production without autoinducers. V. cholerae BH1578 lux reporter, luminescence, 6 h. activation, % at 18.7 µM. 350,000 tested, 0.16% active; in the data active = activation mostly above about 9.7%, no sharp cut-off
Y pestis TopoI = Y. pestis Topo-I inhibition via cleavage products; AID 504884; activity, % at 10 µM; Y. pestis Topo-I cleavage product accumulation, plate reader; 360,000 tested, 0.064% active; in the data active = activity above about 50%, passing the limit was not always enough
PrPC surface inh = reduces human prion protein on the cell surface | P04156 | 370,000 tested, 0.43% active | inhibition, % at 13.8 µM | cell surface PrPC, TR-FRET read-out | AID 720596; in the data active = inhibition above about 24%
VHR inh abs = inhibitors of human VHR1 phosphatase (DUSP3); P51452; inhibition, % at 13.3 µM; 290,000 tested, 0.52% active; recombinant VHR phosphatase, pNPP absorbance; in the data active = inhibition above about 50%
Target sequence (P51452 whole entry, looked up): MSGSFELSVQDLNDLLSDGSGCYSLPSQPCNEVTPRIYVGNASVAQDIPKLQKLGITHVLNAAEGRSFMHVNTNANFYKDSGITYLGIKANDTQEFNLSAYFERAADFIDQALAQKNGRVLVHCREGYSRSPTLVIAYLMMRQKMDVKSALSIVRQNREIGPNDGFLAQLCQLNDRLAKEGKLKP
Each line names hits and unclear results; the compound was inactive in the other large screens.

CCS(=O)(=O)NCc1ccc2c(c1)cc(C)n2C	none
CC(C(=O)NCc1ccccc1)N1C(=O)c2ccccc2C1=O (centres undefined)	none
O=C(CN1CCN(c2ccccn2)CC1)Nc1ccccc1F	VHR inh abs 57.0
O=C(CNS(=O)(=O)c1ccc(Cl)s1)N1CCN(c2ccccn2)CC1	none (no result: MazF activator, Vc quorum ag, Y pestis TopoI, VHR inh abs)
CC(=O)Nc1ccc(C(=O)OCC(=O)NC2CCCCCCC2)cc1	none (no result: Vc quorum ag)
Nc1ccn([C@@H]2O[C@H](C(=O)N[C@H](Cc3ccccc3)C(=O)N3CCN(C(=O)N4CCCCC4)CC3)[C@@H](O)[C@H]2O)c(=O)n1	none (no result: MazF activator, Vc quorum ag, Y pestis TopoI, VHR inh abs)
COc1ccc(CC(=O)Oc2cc(C)ccc2C)cc1	VHR inh abs 58.2
CC(C)C[C@@H]1COc2cc(N3CCSCC3)ccc2S(=O)(=O)N1C	none (no result: MazF activator, Vc quorum ag, Y pestis TopoI, VHR inh abs)
C[C@@H]1CN([C@@H](C)CO)C(=O)c2cc(NC(=O)c3ccccc3)ccc2O[C@@H](C)CCCCO[C@@H]1CN(C)Cc1ccc(C(F)(F)F)cc1	CCHF vOTU inh 42.3 (no result: VHR inh abs)
O=C(c1ccc2c(c1)OCO2)N1CCC2(CC1)Oc1ccc(F)cc1C(=O)C21CC(c2ccccc2)=NO1 (centres undefined)	none
CSc1ncnc2c1ncn2CCCN(C)Cc1ccco1	none (no result: VHR inh abs)
O=C(OCc1cn(Cc2ccc(Cl)cc2)nn1)N1CCCC1	none (no result: MazF activator, Vc quorum ag, Y pestis TopoI, VHR inh abs)
CN(C)CCCOC(=O)c1sc2ccccc2c1Cl	none
Nc1c(C(=O)Nc2ccc(S(=O)(=O)N3CCCC3)cc2)sc2nc3ccc(OC(F)(F)F)cc3cc12	MazF activator 401.6 (no result: CCHF vOTU inh, PrPC surface inh)
Cc1cc(C)cc(N2C(=O)NC(=O)/C(=C\c3cccn3-c3ccccc3)C2=O)c1	Y pestis TopoI 53
COc1ccccc1NC(=O)N(C)C[C@H]1OCc2cn(nn2)CCCC(=O)N([C@H](C)CO)C[C@@H]1C	none (no result: MazF activator, Vc quorum ag, Y pestis TopoI, VHR inh abs)
CC1CCN(S(=O)(=O)c2ccc3c(c2)N(CC(=O)NCCCN2CC(C)CC(C)C2)C(=O)CS3)CC1 (centres undefined)	VHR inh abs 55.6
CC1=Nc2ccccc2/C1=C\c1nc(-c2ccc(F)cc2)oc1O	MazF activator active
CCOC(=O)c1c(NC(=O)CCc2ccc(CC)o2)sc(C)c1C	Y pestis TopoI 57.4
Cc1cc(C(=O)Nc2cc(Br)ccc2O)on1	VHR inh abs 53.0
O=C(Nc1ccccn1)c1ccc(C(=O)Nc2ccccn2)cc1	none (no result: CCHF vOTU inh, PrPC surface inh)
C[C@H]1[C@H](N(Cc2cccs2)Cc2cccs2)CC[C@@]23CCCN2C(=O)CCC[C@@H]13	none (no result: CCHF vOTU inh, MazF activator, Vc quorum ag, Y pestis TopoI, VHR inh abs)
O=C(OCC(=O)N1CCC(Cc2ccccc2)CC1)c1ccc(CO)cc1	none (no result: VHR inh abs)
C/C(=C/c1c[n+](Cc2ccc3c(c2)OCO3)c(N)[nH]1)Cn1[nH]c(=O)n(-c2ccccc2)c1=O	none (no result: MazF activator, Vc quorum ag, Y pestis TopoI, VHR inh abs)
COC(=O)[C@]12C[C@H](CC(=O)NCC34CC5CC(CC(C5)C3)C4)C(=O)N(CCC3=CCCCC3)C1=C[C@H](C(C)C)O[C@@H]2C1CC1	none (no result: MazF activator, Vc quorum ag, Y pestis TopoI, VHR inh abs)
COc1ccccc1C(=O)NCCC(=O)N1CC=C(c2ccccc2)CC1	Y pestis TopoI 131.8 (no result: VHR inh abs)
COCCCNC(=O)C1CCCN(S(=O)(=O)c2cccc3nsnc23)C1 (centres undefined)	VHR inh abs 52.7
CN1CCN(c2sc(S(C)(=O)=O)nc2S(=O)(=O)c2ccc(Cl)cc2)CC1	none
CC(C(=O)NC1C(=O)N2C(C(=O)O)=C(CSc3nnnn3C)CSC12)n1cc(Br)cn1 (centres undefined)	none
Cc1cc(O)c2c(c1)C(=O)C13C(=C2O)C(=O)[C@H]2[C@@H](O)[C@@H]1[C@H]1[C@H](O)[C@@H]3C(=O)C3=C(O)c4c(O)cc(C)cc4C(=O)C312 (some centres undefined)	Y pestis TopoI 402.9 (no result: CCHF vOTU inh, PrPC surface inh, VHR inh abs)
COc1ccccc1OC(C)C(=O)Nc1ccc2c(c1)OCCO2 (centres undefined)	VHR inh abs 56.2
CC1CCCN(C(=O)c2ccc3nc[nH]c3c2)C1 (centres undefined)	VHR inh abs 51.9
O=C1Nc2ccc(Br)cc2C1Cc1ccccc1F (centres undefined)	none
Cc1sc(NC(=O)COc2ccccc2)c(C#N)c1C	none
Cc1ccc([C@@H]2CC=C(C(=O)O)[C@H](c3ccc(Cl)cc3)N2S(=O)(=O)c2ccc(C)cc2)cc1	none (no result: VHR inh abs)
Cc1ccc(-n2nnnc2SC(C)C(N)=O)c(C)c1 (centres undefined)	Vc quorum ag 16.7
O=C(C1CCN(S(=O)(=O)c2ccc3[nH]c(=O)oc3c2)CC1)N1CCCN(Cc2ccccc2)CC1	none (no result: MazF activator, Vc quorum ag, Y pestis TopoI, VHR inh abs)
O=C(NC1CCCC1)N1CCC(c2nc3ccc(Cl)cc3[nH]2)CC1	none (no result: MazF activator, Vc quorum ag, Y pestis TopoI, VHR inh abs)
Cc1ccc(NC(=O)Nc2ccc3c(c2)[C@]2(CC(=O)N(CC(C)C)C2c2ccccc2)C(=O)N3C)cc1Cl (some centres undefined)	none (no result: MazF activator, Vc quorum ag, Y pestis TopoI, VHR inh abs)
Cc1nonc1CC(=O)NC1CCCc2c1cnn2-c1ccc(F)cc1F (centres undefined)	none
CCC(=O)Nc1nnc(SCC(=O)N2c3ccccc3CC2C)s1 (centres undefined)	Vc quorum ag 16.7
CC1CCCCN1c1cc(C#N)c(C#N)cc1[N+](=O)[O-] (centres undefined)	none
N#CC1=C(N)Oc2cc(N)ccc2C1c1cccc(F)c1 (centres undefined)	none
O=C(NNC(=O)c1cccc2ccccc12)c1ccc(Br)cc1	MazF activator 65.7 (no result: VHR inh abs)
COc1ccc(OC)c(N=Cc2c(O)c3ccccc3oc2=O)c1	MazF activator 78
Cc1ccc(N(C(=O)CCC(=O)Nc2cc(C)on2)C(C(=O)NC2CCCC2)c2ccccc2)cc1 (centres undefined)	none
Cc1cc2cc3c(cc2nc1SCC(=O)N1CCCC1)OCCO3	VHR inh abs 52.9
CS(=O)(=O)CCC(C(=O)Nc1ccc2c(c1)OCO2)N1Cc2ccccc2C1=O (centres undefined)	VHR inh abs 56.8
COC(=O)c1c(NC(=O)CCc2ccc(C)o2)sc(C)c1C	none
O=C(C1CCN(S(=O)(=O)c2cccc3cccnc23)CC1)N1CCc2ccccc21	VHR inh abs 54.9
CCN1C(=O)/C(=C2/C=Cc3ccccc3N2C)OC1=S	MazF activator 113
CCOC(=O)/C(C#N)=C\N(C)C	VHR inh abs 56.7
Cc1ccc(CSc2nc3c(c(N(C)C)n2)CCCC3)cc1	Y pestis TopoI 58.8
O=C(COc1c(Br)cc(Br)c2cccnc12)N1CCCCC1	none
CC(OC(=O)c1cc(O)c2ccccc2c1O)C(=O)Nc1ccc(C(N)=O)cc1 (centres undefined)	CCHF vOTU inh 86.1 (no result: VHR inh abs)
Nc1c(C(=O)Nc2ccc(S(=O)(=O)N3CCCC3)cc2)sc2nc3cc4c(cc3cc12)CCC4	MazF activator 56.6, VHR inh abs 51.3
COc1ccc(-c2noc(N3CCCC(C(=O)Nc4ccc(F)cc4F)C3)n2)cc1 (centres undefined)	none
O=C(OCC(=O)N(C1CCCCC1)C1CCCCC1)c1ccc(Cl)nc1	none (no result: VHR inh abs)
CC(=O)C1=C(C)NC(=S)NC1c1ccccc1 (centres undefined)	none (no result: MazF activator, Vc quorum ag, Y pestis TopoI, VHR inh abs)
O=C(NC1CCSC1=O)c1ccc(Cl)cc1 (centres undefined)	VHR inh abs 51.6 (no result: CCHF vOTU inh, PrPC surface inh)
Cc1cccc(NS(=O)(=O)c2csc(C(N)=O)c2)c1C	VHR inh abs 52.6
Nc1cc(Cl)c2nonc2c1[N+](=O)[O-]	PrPC surface inh 56.2
COc1cc2c(c(OC)c1OC)C1(CCCCC1)CC2NS(=O)(=O)C(C)C (centres undefined)	none (no result: MazF activator, Vc quorum ag, Y pestis TopoI, VHR inh abs)
COc1ccc(-n2cc(-c3ccc(OC)c(OC)c3)[nH]c2=S)cc1	VHR inh abs 50.6
Cc1ccc2nc(-c3ccc(NC(=O)CSc4nnc(Cc5cccs5)n4C)cc3)sc2c1	none (no result: MazF activator, Vc quorum ag, Y pestis TopoI, VHR inh abs)
Cc1cccc(CN2CCCN(Cc3ccc(Cl)cc3)S2(=O)=O)c1	Y pestis TopoI 57.1
CC(=O)Oc1c(/C=C(\C#N)C(N)=O)[nH]c2ccccc12	MazF activator 596.7
CNc1ccc(-c2ccccc2CO)cn1	none (no result: MazF activator, VHR inh abs)

Screening results deposited in PubChem by several laboratories.
